According to article PMC7862700, “An all-to-all approach to the identification of sequence-specific readers for epigenetic DNA modifications on cytosine”:

What was measured:
Assay in all cases: DAPPL (digital affinity profiling via proximity ligation, sequencing); 10 mM Tris-HCl pH 7.5, 50 mM NaCl, 1 mM DTT, 4% glycerol, room temperature, 30 min; GST-TFs on glutathione beads, 16-mer random dsDNA library, 0.1% formaldehyde crosslink after washing; high values mean tight binding
FEV = target: T1, FEV (Homo sapiens, UniProt Q99581 1-238); details: protein: recombinant; tags: N-terminal GST; dsDNA, one strand shown
T1 sequence: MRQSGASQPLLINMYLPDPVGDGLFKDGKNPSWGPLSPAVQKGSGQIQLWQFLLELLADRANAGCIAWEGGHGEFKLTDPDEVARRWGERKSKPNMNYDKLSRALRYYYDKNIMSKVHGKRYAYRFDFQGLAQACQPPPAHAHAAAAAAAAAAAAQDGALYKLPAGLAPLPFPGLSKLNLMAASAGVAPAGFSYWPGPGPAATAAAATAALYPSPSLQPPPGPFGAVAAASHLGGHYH
In short: (§1)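 Sequencing on an Illumina NextSeq500 followed washing, crosslinking with 0.1% formaldehyde, proximity ligation (BsaI/T4 ligase, 1 h, 37 °C) and PCR amplification of pools that had been incubated for 30 min at room temperature with 200 nmole of a random double-stranded 16-mer DNA library in Tris/NaCl/DTT/glycerol buffer. Each pool held DNA-barcoded human transcription factors, expressed in yeast as GST fusions and captured on glutathione beads, plus a tag-only sample. Binding signal is a hexamer's read frequency for a factor divided by its frequency in the tag-only sample.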

ETV5 = ETV5 (Homo sapiens, UniProt P41161 1-510); details: protein: recombinant; tags: N-terminal GST; dsDNA, one strand shown
ETV5, sequence (P41161 whole entry): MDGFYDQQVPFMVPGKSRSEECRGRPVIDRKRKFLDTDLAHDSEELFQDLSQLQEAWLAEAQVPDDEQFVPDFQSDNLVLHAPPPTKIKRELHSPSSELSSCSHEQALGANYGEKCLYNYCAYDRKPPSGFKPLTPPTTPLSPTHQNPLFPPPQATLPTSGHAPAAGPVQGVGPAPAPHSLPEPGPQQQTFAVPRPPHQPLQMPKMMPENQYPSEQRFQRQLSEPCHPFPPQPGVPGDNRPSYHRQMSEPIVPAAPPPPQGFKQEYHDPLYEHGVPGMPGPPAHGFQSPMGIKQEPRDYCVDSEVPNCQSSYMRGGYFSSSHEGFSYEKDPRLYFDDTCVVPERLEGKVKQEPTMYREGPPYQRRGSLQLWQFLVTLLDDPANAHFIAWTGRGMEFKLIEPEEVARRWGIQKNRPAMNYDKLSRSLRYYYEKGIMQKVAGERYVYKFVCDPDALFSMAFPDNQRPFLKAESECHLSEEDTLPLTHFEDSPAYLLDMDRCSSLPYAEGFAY
In short: as §1

HSF1 = HSF1 (Homo sapiens, UniProt Q00613 1-529); details: protein: recombinant; tags: N-terminal GST; chain copies: 3; dsDNA, one strand shown
HSF1, sequence (Q00613 whole entry): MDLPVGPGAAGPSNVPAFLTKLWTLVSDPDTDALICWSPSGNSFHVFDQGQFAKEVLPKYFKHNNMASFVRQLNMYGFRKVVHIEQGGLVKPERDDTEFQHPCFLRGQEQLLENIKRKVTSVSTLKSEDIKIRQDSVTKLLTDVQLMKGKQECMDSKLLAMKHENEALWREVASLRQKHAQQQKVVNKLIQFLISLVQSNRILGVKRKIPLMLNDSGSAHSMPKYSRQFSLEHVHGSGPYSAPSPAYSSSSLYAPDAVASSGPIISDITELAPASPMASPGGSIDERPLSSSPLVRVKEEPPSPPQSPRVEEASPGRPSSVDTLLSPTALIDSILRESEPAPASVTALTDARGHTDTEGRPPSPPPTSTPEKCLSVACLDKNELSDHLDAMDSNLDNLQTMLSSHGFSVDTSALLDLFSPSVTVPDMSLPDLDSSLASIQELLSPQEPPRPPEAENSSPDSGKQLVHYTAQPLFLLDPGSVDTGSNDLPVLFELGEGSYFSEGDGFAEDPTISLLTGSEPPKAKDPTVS
In short: as §1

SPIC = target: T2, SPIC (Homo sapiens, UniProt Q8N5J4 1-248); details: protein: recombinant; tags: N-terminal GST; dsDNA, one strand shown
T2 sequence: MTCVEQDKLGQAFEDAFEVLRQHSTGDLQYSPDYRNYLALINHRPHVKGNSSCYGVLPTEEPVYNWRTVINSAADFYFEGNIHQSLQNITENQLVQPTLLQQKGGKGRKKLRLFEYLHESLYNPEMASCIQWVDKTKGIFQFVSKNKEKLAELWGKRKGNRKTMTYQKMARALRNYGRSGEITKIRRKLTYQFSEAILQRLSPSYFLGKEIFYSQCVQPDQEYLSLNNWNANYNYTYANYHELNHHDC
In short: as §1

ELF4 = ELF4 (Homo sapiens, UniProt Q99607 1-663); details: protein: recombinant; tags: N-terminal GST; dsDNA, one strand shown
ELF4, sequence (Q99607 whole entry): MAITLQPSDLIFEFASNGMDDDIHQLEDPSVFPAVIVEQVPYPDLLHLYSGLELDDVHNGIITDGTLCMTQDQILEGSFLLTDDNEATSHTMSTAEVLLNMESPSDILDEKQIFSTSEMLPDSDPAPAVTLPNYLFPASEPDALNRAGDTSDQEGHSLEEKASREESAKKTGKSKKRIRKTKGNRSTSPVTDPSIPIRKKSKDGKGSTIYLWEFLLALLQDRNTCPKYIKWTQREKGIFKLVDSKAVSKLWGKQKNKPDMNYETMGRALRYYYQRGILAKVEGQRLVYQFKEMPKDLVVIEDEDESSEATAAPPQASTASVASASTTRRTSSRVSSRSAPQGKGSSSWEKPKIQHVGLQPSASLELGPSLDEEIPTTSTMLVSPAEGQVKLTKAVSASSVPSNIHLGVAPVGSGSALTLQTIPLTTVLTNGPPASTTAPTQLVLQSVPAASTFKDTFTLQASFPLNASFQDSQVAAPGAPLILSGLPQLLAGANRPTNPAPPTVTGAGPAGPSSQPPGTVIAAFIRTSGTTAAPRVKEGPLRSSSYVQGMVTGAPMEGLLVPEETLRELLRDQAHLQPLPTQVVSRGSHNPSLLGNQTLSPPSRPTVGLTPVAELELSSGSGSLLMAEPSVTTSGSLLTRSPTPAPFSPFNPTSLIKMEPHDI
In short: as §1

ELK4 = target: T3, ELK4 (Homo sapiens, UniProt P28324-2 1-405); details: protein: recombinant; tags: N-terminal GST; dsDNA, one strand shown
T3 sequence: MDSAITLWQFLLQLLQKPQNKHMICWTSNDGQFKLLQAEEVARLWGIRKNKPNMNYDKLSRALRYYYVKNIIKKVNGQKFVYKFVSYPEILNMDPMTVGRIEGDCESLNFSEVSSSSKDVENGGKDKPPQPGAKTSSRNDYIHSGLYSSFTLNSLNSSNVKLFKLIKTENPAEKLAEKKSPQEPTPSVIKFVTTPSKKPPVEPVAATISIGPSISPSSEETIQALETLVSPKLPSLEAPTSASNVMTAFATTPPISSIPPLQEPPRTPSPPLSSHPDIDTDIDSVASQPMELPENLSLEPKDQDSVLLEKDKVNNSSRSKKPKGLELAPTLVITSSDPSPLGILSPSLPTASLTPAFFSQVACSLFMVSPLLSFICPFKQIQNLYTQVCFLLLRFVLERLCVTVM
In short: as §1

ETV2 = target: T4, ETV2 (Homo sapiens, UniProt O00321 1-342); details: protein: recombinant; tags: N-terminal GST; dsDNA, one strand shown
T4 sequence: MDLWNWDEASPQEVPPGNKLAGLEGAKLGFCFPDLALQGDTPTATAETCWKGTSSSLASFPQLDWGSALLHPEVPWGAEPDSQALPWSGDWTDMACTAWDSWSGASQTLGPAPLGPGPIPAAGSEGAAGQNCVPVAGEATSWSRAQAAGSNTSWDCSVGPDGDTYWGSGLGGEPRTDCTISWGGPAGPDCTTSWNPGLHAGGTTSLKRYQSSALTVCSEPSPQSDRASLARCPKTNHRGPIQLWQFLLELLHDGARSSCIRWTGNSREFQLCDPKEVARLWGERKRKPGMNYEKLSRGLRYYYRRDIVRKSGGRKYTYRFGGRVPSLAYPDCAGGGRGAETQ
In short: as §1

ELF3 = target: T5, ELF3 (Homo sapiens, UniProt P78545 1-371); details: protein: recombinant; tags: N-terminal GST; dsDNA, one strand shown
T5 sequence: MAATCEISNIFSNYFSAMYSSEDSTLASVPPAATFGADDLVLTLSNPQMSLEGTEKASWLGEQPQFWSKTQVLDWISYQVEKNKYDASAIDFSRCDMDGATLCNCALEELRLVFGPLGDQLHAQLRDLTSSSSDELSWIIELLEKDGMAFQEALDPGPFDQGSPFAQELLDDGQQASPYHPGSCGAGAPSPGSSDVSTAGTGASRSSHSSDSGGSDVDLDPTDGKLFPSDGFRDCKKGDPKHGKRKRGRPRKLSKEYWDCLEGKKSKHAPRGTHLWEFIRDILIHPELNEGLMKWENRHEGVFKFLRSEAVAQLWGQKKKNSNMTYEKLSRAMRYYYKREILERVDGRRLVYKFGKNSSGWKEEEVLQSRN
In short: as §1

CRX = CRX (Homo sapiens, UniProt O43186 1-299); details: protein: recombinant; tags: N-terminal GST; dsDNA, one strand shown
CRX, sequence (O43186 whole entry): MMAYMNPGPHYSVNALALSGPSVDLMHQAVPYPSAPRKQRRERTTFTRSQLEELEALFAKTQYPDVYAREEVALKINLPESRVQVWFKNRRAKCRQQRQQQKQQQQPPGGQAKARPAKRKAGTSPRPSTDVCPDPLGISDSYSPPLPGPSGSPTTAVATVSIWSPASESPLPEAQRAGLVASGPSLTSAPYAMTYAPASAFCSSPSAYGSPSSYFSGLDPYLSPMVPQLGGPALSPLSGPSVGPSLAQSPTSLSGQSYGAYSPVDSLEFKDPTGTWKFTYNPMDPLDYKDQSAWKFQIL
In short: as §1

ETV1 = ETV1 (Homo sapiens, UniProt P50549 1-477); details: protein: recombinant; tags: N-terminal GST; dsDNA, one strand shown
ETV1, sequence (P50549 whole entry): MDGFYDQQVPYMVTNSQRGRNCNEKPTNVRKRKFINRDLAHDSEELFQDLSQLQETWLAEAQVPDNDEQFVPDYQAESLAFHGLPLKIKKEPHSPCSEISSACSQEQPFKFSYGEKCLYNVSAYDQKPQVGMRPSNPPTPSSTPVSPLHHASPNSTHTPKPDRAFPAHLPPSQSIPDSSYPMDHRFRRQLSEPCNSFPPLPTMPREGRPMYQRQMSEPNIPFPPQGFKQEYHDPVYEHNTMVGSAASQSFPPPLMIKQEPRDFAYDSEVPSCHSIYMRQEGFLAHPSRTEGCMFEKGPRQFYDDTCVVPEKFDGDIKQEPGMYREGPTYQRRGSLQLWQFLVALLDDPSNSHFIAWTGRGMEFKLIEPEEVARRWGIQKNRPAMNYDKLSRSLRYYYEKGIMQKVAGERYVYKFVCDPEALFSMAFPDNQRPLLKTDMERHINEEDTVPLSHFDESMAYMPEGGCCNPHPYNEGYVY
In short: as §1

ERF = target: T6, ERF (Homo sapiens, UniProt P50548 1-548); details: protein: recombinant; tags: N-terminal GST; dsDNA, one strand shown
T6 sequence: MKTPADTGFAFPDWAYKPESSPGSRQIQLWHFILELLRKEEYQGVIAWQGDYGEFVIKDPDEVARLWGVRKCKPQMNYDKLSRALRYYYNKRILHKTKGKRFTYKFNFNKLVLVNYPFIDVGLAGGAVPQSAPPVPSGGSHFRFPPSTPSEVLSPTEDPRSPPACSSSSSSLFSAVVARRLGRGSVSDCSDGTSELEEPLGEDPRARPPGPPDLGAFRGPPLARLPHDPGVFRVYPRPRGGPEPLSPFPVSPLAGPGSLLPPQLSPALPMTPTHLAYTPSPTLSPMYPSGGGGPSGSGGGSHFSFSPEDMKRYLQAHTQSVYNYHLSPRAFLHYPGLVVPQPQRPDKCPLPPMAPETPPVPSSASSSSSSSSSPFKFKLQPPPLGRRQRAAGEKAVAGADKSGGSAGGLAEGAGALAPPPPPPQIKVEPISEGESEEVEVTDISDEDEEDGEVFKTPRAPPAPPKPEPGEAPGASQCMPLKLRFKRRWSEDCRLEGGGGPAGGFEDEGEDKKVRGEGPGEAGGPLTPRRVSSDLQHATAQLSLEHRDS
In short: as §1

ETV3L = target: T7, ETV3L (Homo sapiens, UniProt Q6ZN32 1-361); details: protein: recombinant; tags: N-terminal GST; dsDNA, one strand shown
T7 sequence: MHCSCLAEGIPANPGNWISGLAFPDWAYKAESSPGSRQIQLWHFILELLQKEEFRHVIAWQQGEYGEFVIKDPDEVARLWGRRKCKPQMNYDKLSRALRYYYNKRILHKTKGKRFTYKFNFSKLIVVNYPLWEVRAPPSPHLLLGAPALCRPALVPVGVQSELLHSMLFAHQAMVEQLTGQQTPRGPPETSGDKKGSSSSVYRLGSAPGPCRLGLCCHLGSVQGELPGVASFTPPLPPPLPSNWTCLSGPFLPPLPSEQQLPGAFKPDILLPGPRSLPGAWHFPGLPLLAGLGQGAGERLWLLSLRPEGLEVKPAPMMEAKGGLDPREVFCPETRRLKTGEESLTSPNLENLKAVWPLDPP
In short: as §1

ETS2 = target: T8, ETS2 (Homo sapiens, UniProt P15036 1-469); details: protein: recombinant; tags: N-terminal GST; dsDNA, one strand shown
T8 sequence: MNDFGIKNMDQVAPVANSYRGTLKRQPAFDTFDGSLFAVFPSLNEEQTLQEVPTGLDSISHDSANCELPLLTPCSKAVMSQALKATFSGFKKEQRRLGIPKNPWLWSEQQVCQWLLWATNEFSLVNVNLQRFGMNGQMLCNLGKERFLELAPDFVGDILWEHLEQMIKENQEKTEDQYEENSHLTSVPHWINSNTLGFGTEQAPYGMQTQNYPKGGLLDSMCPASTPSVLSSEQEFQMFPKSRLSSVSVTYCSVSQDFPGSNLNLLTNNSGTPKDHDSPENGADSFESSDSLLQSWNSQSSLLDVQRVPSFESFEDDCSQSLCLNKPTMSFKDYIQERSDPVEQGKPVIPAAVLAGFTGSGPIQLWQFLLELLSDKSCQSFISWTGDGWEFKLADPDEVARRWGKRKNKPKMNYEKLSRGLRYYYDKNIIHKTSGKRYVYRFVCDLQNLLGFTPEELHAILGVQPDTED
In short: as §1

SPDEF = target: T9, SPDEF (Homo sapiens, UniProt O95238 1-335); details: protein: recombinant; tags: N-terminal GST; dsDNA, one strand shown
T9 sequence: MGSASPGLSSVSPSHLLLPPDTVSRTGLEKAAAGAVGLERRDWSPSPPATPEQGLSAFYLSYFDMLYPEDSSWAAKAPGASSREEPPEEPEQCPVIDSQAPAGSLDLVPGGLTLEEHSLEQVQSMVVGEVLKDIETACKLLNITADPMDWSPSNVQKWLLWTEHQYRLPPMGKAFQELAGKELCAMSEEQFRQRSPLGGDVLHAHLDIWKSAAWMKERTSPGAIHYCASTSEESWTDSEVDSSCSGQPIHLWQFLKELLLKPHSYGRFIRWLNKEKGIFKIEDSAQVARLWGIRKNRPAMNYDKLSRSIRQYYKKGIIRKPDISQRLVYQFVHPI
In short: as §1

ETV7 = target: T10, ETV7 (Homo sapiens, UniProt Q9Y603 1-341); details: protein: recombinant; tags: N-terminal GST; dsDNA, one strand shown
T10 sequence: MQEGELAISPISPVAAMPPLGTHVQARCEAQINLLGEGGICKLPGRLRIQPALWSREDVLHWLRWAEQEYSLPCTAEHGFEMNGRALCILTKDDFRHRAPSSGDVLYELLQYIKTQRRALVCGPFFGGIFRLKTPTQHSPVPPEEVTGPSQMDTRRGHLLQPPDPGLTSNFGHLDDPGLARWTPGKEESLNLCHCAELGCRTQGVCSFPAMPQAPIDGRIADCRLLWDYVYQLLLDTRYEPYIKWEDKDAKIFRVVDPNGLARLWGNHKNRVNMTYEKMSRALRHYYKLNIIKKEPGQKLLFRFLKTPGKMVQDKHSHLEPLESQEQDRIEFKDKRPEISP
In short: as §1

ELF5 = target: T11, ELF5 (Homo sapiens, UniProt Q9UKW6-2 1-255); details: protein: recombinant; tags: N-terminal GST; dsDNA, one strand shown
T11 sequence: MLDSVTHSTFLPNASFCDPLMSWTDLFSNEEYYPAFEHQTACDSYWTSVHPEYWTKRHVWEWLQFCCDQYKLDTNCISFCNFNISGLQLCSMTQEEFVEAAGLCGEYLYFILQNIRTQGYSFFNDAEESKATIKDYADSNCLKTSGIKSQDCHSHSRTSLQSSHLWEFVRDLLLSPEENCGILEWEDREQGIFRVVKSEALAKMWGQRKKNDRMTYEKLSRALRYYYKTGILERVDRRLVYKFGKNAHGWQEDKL
In short: as §1

ETV3 = target: T12, ETV3 (Homo sapiens, UniProt P41162-2 1-143); details: protein: recombinant; tags: N-terminal GST; dsDNA, one strand shown
T12 sequence: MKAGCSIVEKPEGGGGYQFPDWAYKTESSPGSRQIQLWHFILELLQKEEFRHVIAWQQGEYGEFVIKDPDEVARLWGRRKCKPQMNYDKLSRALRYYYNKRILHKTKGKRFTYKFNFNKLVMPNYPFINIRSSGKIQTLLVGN
In short: as §1

ETV6 = ETV6 (Homo sapiens, UniProt P41212 1-452); details: protein: recombinant; tags: N-terminal GST; dsDNA, one strand shown
ETV6, sequence (P41212 whole entry): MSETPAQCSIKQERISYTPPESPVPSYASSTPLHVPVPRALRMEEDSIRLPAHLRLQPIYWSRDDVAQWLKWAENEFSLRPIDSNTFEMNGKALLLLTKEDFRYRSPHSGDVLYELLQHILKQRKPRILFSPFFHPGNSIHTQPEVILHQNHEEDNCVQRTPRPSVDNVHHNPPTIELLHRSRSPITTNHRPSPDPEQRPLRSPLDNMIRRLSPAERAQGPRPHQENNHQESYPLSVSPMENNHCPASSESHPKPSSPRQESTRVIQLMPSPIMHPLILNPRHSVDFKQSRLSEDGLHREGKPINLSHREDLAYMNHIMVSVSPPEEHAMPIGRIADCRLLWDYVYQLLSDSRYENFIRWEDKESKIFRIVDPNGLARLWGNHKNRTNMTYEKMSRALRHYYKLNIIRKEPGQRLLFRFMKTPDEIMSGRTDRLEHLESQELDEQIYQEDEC
In short: as §1

## TTCTGA
FEV
  binding signal: 1.22 fold enrichment (6-mer frequency, TF over GST control)
ETV5
  binding signal: 1.23 fold enrichment (6-mer frequency, TF over GST control)
HSF1
  binding signal: 1.48 fold enrichment (6-mer frequency, TF over GST control)
SPIC
  binding signal: 1.03 fold enrichment (6-mer frequency, TF over GST control)
ELF4
  binding signal: 1.45 fold enrichment (6-mer frequency, TF over GST control)
ELK4
  binding signal: 1.4 fold enrichment (6-mer frequency, TF over GST control)
ETV2
  binding signal: 1.23 fold enrichment (6-mer frequency, TF over GST control)
ELF3
  binding signal: 1.13 fold enrichment (6-mer frequency, TF over GST control)
CRX
  binding signal: 1.41 fold enrichment (6-mer frequency, TF over GST control)
ETV1
  binding signal: 1.27 fold enrichment (6-mer frequency, TF over GST control)
ERF
  binding signal: 1.16 fold enrichment (6-mer frequency, TF over GST control)
ETV3L
  binding signal: 1.35 fold enrichment (6-mer frequency, TF over GST control)
ETS2
  binding signal: 1.43 fold enrichment (6-mer frequency, TF over GST control)
SPDEF
  binding signal: 1.38 fold enrichment (6-mer frequency, TF over GST control)
ETV7
  binding signal: 1.19 fold enrichment (6-mer frequency, TF over GST control)
ELF5
  binding signal: 1.26 fold enrichment (6-mer frequency, TF over GST control)
ETV3
  binding signal: 1.37 fold enrichment (6-mer frequency, TF over GST control)
ETV6
  binding signal: 1.3 fold enrichment (6-mer frequency, TF over GST control)
